# In the supplement of paper PMC10477191:
# ± gives the standard deviation of the averaged measurements.
# Assays:
# Test in all cases: odor-evoked OSN spike response (post minus pre-stimulus); higher = stronger neuronal excitation
# Conditions in all cases: odor dilution: 10^-4
# [1] = system: Drosophila ezoana antennal basiconic sensillum ab1
# Outline: (§1)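 Spike frequency was compared between 1-second windows before and after each stimulus in Auto Spike software. That change, averaged over replicate sensilla, is the response. Each stimulus was a 500 ms air pulse over filter paper carrying 10 µl of odorant at 10^−4 in mineral oil or DMSO, delivered into a humidified, charcoal-filtered 1.5 l min^−1 stream. A tungsten electrode recorded at the base of antennal basiconic sensilla of restrained adult flies, with up to 3 sensilla per fly.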
# [2] = system: Drosophila ezoana antennal basiconic sensillum ab3
# Outline: as §1
# [3] = system: Drosophila virilis antennal basiconic sensillum AB2
# Outline: as §1
smiles,measurement,setting,value
CC(C)=O [acetone],odor-evoked OSN spike response,[1],67.1 ± 24 spikes/s
same,odor-evoked OSN spike response,[2],63.3 ± 28 spikes/s
same,odor-evoked OSN spike response,[3],53.7 ± 24 spikes/s
